In ChEMBL document CHEMBL1157539, “Thousands of chemical starting points for antimalarial lead identification” (Nature, 2010) one finds Inhibition data, which are given here for 30 molecules.

Holding throughout (assay type): functional
Assay [1] has as its system Plasmodium falciparum. In words: GSK_TCMDC: Inhibition of Plasmodium falciparum 3D7 in whole red blood cells, using parasite LDH activity as an index of growth. Test compounds present at 2uM.
Assay [2] has as its system Plasmodium falciparum. Description: GSK_TCMDC: Inhibition of Plasmodium falciparum Dd2 in whole red blood cells, using parasite LDH activity as an index of growth. Test compounds present at 2uM.
In another assay the test system is HepG2. In words: GSK_TCMDC: Percent inhibition of human HepG2 cell line. Test compounds present at 10uM.

As to `O=C(O)C(F)(F)F.O=c1cc(NCCCNCc2cn(S(=O)(=O)c3ccccc3)c3ccccc23)[nH]c2ccccc12`, the Inhibition (commonly the drop in the measured response relative to a control, in per cent) in the assay with Plasmodium falciparum [1] came to 91%; in the assay on Plasmodium falciparum [2], 29%; in the assay with HepG2, 17%.

On to `COc1cc(-c2cc3cc(Cl)c(Cl)cc3[nH]2)ccc1C(=O)NC1CCN(Cc2ccccc2)CC1.O=C(O)C(F)(F)F`, for which the Inhibition is listed as 100% with Plasmodium falciparum [1], 100% with Plasmodium falciparum [2] and 12% in the assay on HepG2.

Turning to `CN1CCN(c2ccc(Nc3nccc(-c4cnn5ncccc45)n3)cc2Cl)CC1`, the Inhibition worked out at 95% in the assay on Plasmodium falciparum [1], 92% in the assay on Plasmodium falciparum [2] and 65% in the assay on HepG2.

Regarding `CC(C)COc1ccc(Cl)cc1Cc1nc(-c2nc3ccc(CN4CCCCC4)cc3[nH]2)co1.Cl`, the Inhibition in the assay with Plasmodium falciparum [1] was determined as 100%; in the assay with Plasmodium falciparum [2], 70%; with HepG2 it was 49%.

`O=C(C=Cc1ccc(Cl)c(Cl)c1)NCCCCCN1CCCC(CCCNC(=O)C2CC2c2ccccc2)C1` (stereo not given): the Inhibition is 85% in the assay with Plasmodium falciparum [1], 5% in the assay with Plasmodium falciparum [2] and 48% in the assay on HepG2.

Regarding `Cc1ccc(-c2cnc(N)c3cc(-c4ccnc(N)n4)ccc23)cc1`, the figures for the Inhibition in the assay on Plasmodium falciparum [1], in the assay with Plasmodium falciparum [2] and in the assay on HepG2 were 99%, 94% and 41%, respectively.

Consider `CN(CCN1CCC(c2c[nH]c3ccccc23)CC1)c1ccc(-c2nc3cc(Cl)c(Cl)cc3[nH]2)cc1`, for which the Inhibition with Plasmodium falciparum [1] came out at 100%; in the assay with Plasmodium falciparum [2] it was 100%; with HepG2, 22%.

In the case of `FC(F)(F)c1ccc2[nH]c(-c3ccc(-c4ccc(CNCc5ccccc5)cc4)cc3)nc2c1.O=C(O)C(F)(F)F`, the Inhibition turned out to be 100% with Plasmodium falciparum [1], 96% in the assay with Plasmodium falciparum [2] and 22% with HepG2.

In the case of `O=C(Nc1nc2cc(S(=O)(=O)NCCc3cccc(F)c3)ccc2n1CCCn1ccnc1)c1ccc(Cl)cc1.O=C(O)C(F)(F)F`, the values for the Inhibition with Plasmodium falciparum [1], in the assay with Plasmodium falciparum [2] and in the assay with HepG2 were 90%, 8% and 0%, respectively.

Regarding `FC(F)(F)c1ccc(Nc2nnnc3ccccc23)cc1`, the Inhibition with Plasmodium falciparum [1] is recorded as 90%; in the assay on Plasmodium falciparum [2], 82%; in the assay with HepG2 it was 3%.

Regarding `CC(Cc1ccc(OCc2ccccc2)cc1)Nc1nc(O)c2ccccc2n1.Cl` (stereo not given), the results for the Inhibition in the assay with Plasmodium falciparum [1], in the assay on Plasmodium falciparum [2] and in the assay on HepG2 were 98%, 96% and 2%, respectively.

Regarding `CCOc1ccc2ccccc2c1C(=O)Nc1cc(C)nn1-c1nc(C)cc(=O)[nH]1`, the Inhibition in the assay with Plasmodium falciparum [1] came out at 93%; in the assay on Plasmodium falciparum [2] it was 86%; with HepG2, 28%.

`CN1CCC(C(=O)Nc2ccc(-c3cccc(-c4nc5cc(C(F)(F)F)ccc5[nH]4)c3)cc2)CC1`: the Inhibition was 100% in the assay with Plasmodium falciparum [1], 97% in the assay with Plasmodium falciparum [2] and 28% in the assay on HepG2.

In the case of `CC(C)(C)NCCN(Cc1ccc(-c2ccc(C(F)(F)F)cc2)cc1)C(=O)Cn1c(CCc2cccc(F)c2F)nc(=O)c2c1CCC2.O=C(O)C(O)C(O)C(=O)O`, the Inhibition in the assay on Plasmodium falciparum [1] was 95%; with Plasmodium falciparum [2] it was 48%; in the assay on HepG2, 6%.

Turning to `Cc1cc(N2Cc3ccccc3C2)nc(Nc2ccc(S(=O)(=O)N3CCOCC3)cc2)n1.Cl`, the Inhibition came to 100% in the assay on Plasmodium falciparum [1], 85% in the assay on Plasmodium falciparum [2] and 13% with HepG2.

`OC1CCC(Nc2ccc3ncc(-c4ccc(Cl)cc4)n3n2)CC1` (stereo not given): the Inhibition in the assay on Plasmodium falciparum [1] was determined as 97%; with Plasmodium falciparum [2] it was 98%; in the assay with HepG2 it was 57%.

Regarding `O=C(Cc1cccc2ccccc12)NC1CCN(c2ccnc3cc(Cl)ccc23)C1.O=C(O)C(F)(F)F` (stereo not given), the Inhibition was found to be 82% in the assay on Plasmodium falciparum [1], 97% in the assay on Plasmodium falciparum [2] and 13% with HepG2.

For the molecule `Cl.O=[N+]([O-])c1ccc(C(O)CNCCc2ccccc2)cc1OCc1ccccc1` (stereo not given), the Inhibition with Plasmodium falciparum [1] was found to be 94%; with Plasmodium falciparum [2], 67%; with HepG2, 0%.

For the molecule `Cl.Nc1ccc2c(N)c3ccccc3nc2c1`, the Inhibition amounted to 93% in the assay with Plasmodium falciparum [1], 74% in the assay with Plasmodium falciparum [2] and 20% in the assay on HepG2.

On to `CC(=O)Nc1ccc(CN(Cc2ccc(F)cc2)Cc2cccc(Oc3ccccc3)c2)cc1`, for which the Inhibition in the assay on Plasmodium falciparum [1] is listed as 88%; in the assay with Plasmodium falciparum [2] it was 82%; in the assay on HepG2 it was 0%.

On to `CN(C)Cc1c(O)ccc2oc(Cc3ccccc3)cc12.Cl`, for which the figures for the Inhibition in the assay on Plasmodium falciparum [1], in the assay on Plasmodium falciparum [2] and in the assay with HepG2 were 99%, 94% and 0%, respectively.

In the case of `CN(C)CCOc1ccc(NC(=O)Nc2ccnc3c(Br)cccc23)cc1Cl`, the values for the Inhibition with Plasmodium falciparum [1], with Plasmodium falciparum [2] and in the assay on HepG2 were 97%, 25% and 10%, respectively.

Regarding `N#Cc1ccc(N2CCN(Cc3cccc(-c4ccc(-c5nc6cc(C(F)(F)F)ccc6[nH]5)cc4)c3)CC2)nc1.O=C(O)C(F)(F)F`, the Inhibition with Plasmodium falciparum [1] was 100%; in the assay with Plasmodium falciparum [2], 81%; with HepG2 it was 39%.

Consider `O=C(N[C@H]1CCN(Cc2ccc(OC3CCN(Cc4ccccc4)CC3)c(Cl)c2)C1)c1ccc(Cl)c(Cl)c1.O=C(O)C(F)(F)F`, for which the results for the Inhibition with Plasmodium falciparum [1], in the assay with Plasmodium falciparum [2] and in the assay on HepG2 were 99%, 11% and 59%, respectively.

Turning to `Cc1cc(N(C)C)nc(Nc2ccc(NC(=O)c3ccccc3Cl)cc2)n1`, the values for the Inhibition in the assay on Plasmodium falciparum [1], in the assay on Plasmodium falciparum [2] and in the assay with HepG2 were 88%, 31% and 3%, respectively.

As to `Cc1[nH]c(C)c(-c2ccc(Oc3cccc(Cl)c3)cc2)c(=O)c1Br`, the figures for the Inhibition with Plasmodium falciparum [1], in the assay with Plasmodium falciparum [2] and with HepG2 were 98%, 97% and 46%, respectively.

For `CC(=O)Nc1ccc(OCCCCN(Cc2ccccc2OC(F)(F)F)c2ccc(C(F)(F)F)c(C#N)c2)c(Cl)c1`, the Inhibition in the assay on Plasmodium falciparum [1] was 89%; in the assay on Plasmodium falciparum [2], 96%; in the assay on HepG2 it was 11%.

As for `Cc1ccc(Nc2cc(C)nn2-c2nc(C)cc(O)n2)cc1`, the Inhibition stood at 97% in the assay with Plasmodium falciparum [1], 95% in the assay with Plasmodium falciparum [2] and 54% with HepG2.

`COc1ccc(Nc2ncc3c(-c4cccc(NC(=O)CC(C)C)c4)c[nH]c3n2)cc1OC`: the results for the Inhibition with Plasmodium falciparum [1], with Plasmodium falciparum [2] and with HepG2 were 100%, 71% and 37%, respectively.

For `COC(=O)CCCOc1cc(Cc2cnc(N)nc2N)cc(OC)c1OC`, the Inhibition with Plasmodium falciparum [1] is recorded as 95%; in the assay with Plasmodium falciparum [2], 0%; in the assay on HepG2, 12%.
